# Assay results as given in PubChem BioAssay AID489017 (The Scripps Research Institute Molecular Screening Center, 2010).
# A number with no mark means an inactive call. The rule behind the calls is not given here.
# Test system: Potassium Channel [KATP]
# Experiment: receptor, enzyme and CYP inhibition profiling – biochemical, Ricerca HitProfilingScreen, CYP450, selectivity assay for S1P4 antagonist project, profiling panel (AID 489017)
# Conditions: Ricerca receptor/enzyme binding panel plus CYP450, at 10 µM, active compounds read high
compound,measurement,value
CCc1cccc(CC)c1NC(=O)c1ccc(-c2cc(Cl)ccc2Cl)o1,inhibition,14%
